Experimental findings from PubChem BioAssay (EPA / NIEHS) are described below.

Results filed as inconclusive are left out. The source made the active and inactive calls. Rule for the calls: active = hit-call score of the fitted dose curve at least 0.9, where 1 is the maximum; inconclusive = response in the unintended direction; inactive = score below 0.9.

Sequence of human Vitamin D Receptor (VDR), VDR (gene 7421) (P11473 whole entry, looked up, the tested form may be a part): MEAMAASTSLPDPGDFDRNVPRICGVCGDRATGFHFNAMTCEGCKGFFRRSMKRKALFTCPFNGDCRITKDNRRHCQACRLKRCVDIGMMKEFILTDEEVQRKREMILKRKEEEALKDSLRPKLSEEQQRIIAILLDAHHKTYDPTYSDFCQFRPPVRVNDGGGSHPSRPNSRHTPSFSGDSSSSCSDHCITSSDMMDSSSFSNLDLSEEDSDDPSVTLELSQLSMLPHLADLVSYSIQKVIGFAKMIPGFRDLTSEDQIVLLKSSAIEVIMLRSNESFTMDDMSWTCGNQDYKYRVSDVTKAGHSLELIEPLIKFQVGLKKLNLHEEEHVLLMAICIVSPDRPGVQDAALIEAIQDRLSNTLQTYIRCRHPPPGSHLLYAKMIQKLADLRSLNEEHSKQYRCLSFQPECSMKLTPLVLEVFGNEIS

The assay addresses human Vitamin D Receptor (VDR), VDR (gene 7421) (UniProt P11473). Description: ATG_VDR_TRANS: Attagene TRANS-FACTORIAL HepG2 Assay for human Vitamin D Receptor (VDR) (AID 2283022). In short, it runs like this:
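Steps: transfect HepG2 with GAL4-UAS-driven reporter constructs; dose compounds 24 h; isolate RNA, reverse-transcribe, PCR-amplify with 6-FAM-labelled primer extension and HpaI digestion; quantify fragments by capillary electrophoresis relative to DMSO.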
Consider `CC(=O)c1ccccc1N`, for which the result was inactive.

`CC(C)(C)c1cc(Cc2cc(C(C)(C)C)c(O)c(C(C)(C)C)c2)cc(C(C)(C)C)c1O`: the compound was classed as inactive.

For `CCCCCCCCCc1ccc(OCCO)cc1`, the outcome was inactive.

As to `O=C(c1ccccc1)c1ccc(Cl)cc1`, the call was inactive.

Regarding `CCCCCCCCCCCC(=O)Cl`, the call was inactive.

`CC1=CCC2C(=O)OC(=O)C2C1` (stereo unspecified): the compound was called inactive.

In the case of `CC(C)=CCCC(C)O` (stereo unspecified), the outcome was inactive.

Take `Cc1cc(=O)[nH]c(C(C)C)n1`: the outcome was inactive.

As to `CCCC(=O)OCC(COC(=O)CCC)OC(=O)CCC`, the compound was classed as inactive.

As for `CCCCOC(=O)[C@H](C)O`, the compound was called inactive.

For `N#Cc1ccccc1O`, the result was inactive.

As to `CCc1cc(Cc2cc(CC)c(N)c(CC)c2)cc(CC)c1N`, the compound was called inactive.

For `CCC(Cc1c(I)cc(I)c(N)c1I)C(=O)O` (stereo unspecified), the outcome was inactive.

Take `O=S(=O)(O)c1ccc(Cl)cc1`: the compound was classed as inactive.

Take `CC(C)CC=C(C=O)c1ccccc1`: the compound was classed as inactive.

As for `CCCCC(CC)COC(=O)c1ccc(N(C)C)cc1` (stereo unspecified), the call was inactive.

As to `O=C1C=CC(=O)N1c1ccccc1`, the result was inactive.

As for `OCCCCl`, the compound was classed as inactive.

Turning to `COCCC(=O)OC`, the compound was classed as inactive.

Take `CCN=c1cc2oc3cc(NCC)c(C)cc3c(-c3ccccc3C(=O)OCC)c-2cc1C`: the compound was classed as inactive.

With `CC(C)(C)c1cc(CCC(=O)OCC(COC(=O)CCc2cc(C(C)(C)C)c(O)c(C(C)(C)C)c2)(COC(=O)CCc2cc(C(C)(C)C)c(O)c(C(C)(C)C)c2)COC(=O)CCc2cc(C(C)(C)C)c(O)c(C(C)(C)C)c2)cc(C(C)(C)C)c1O`, the result was inactive.

In the case of `COCCOCCC[Si](C)(O[Si](C)(C)C)O[Si](C)(C)C`, the compound was classed as inactive.

Regarding `CN(C)C(C)(C)CO`, the outcome was inactive.

Take `O=c1cccc[nH]1`: the outcome was inactive.

Turning to `C=CCOC(=O)CC(C)C`, the compound was called inactive.

For the compound `c1ccc(C[P+](c2ccccc2)(c2ccccc2)c2ccccc2)cc1`, the result was inactive.

In the case of `CCn1c2ccccc2c2ccccc21`, the compound was classed as inactive.

`OCCC(O)CO` (stereo unspecified): the compound was called inactive.

Take `CC(C)Nc1ccc(NC(C)C)c2c1C(=O)c1ccccc1C2=O`: the result was inactive.

Consider `CCCCCCCCCCCCC[N+](C)(C)Cc1ccccc1`, for which the compound was classed as inactive.

In the case of `C[Si](C)O[Si](C)C`, the result was inactive.
